PubChem BioAssay (NCI)
About 79,000 compounds went through this panel and 15% of them were active in at least one assay; those are over-represented in the sample as a whole. Calls of active or inactive are those of the source. Cut-off read from the data, not from the text of the source: active = growth inhibition above about 70%; inactive = the rest.

What was measured:
[1] = NCI Yeast Anticancer Drug Screen. Data for the rad52 strain (AID 147);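 note: 0% = growth of vehicle-treated control cultures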; settings: S. cerevisiae rad52 mutant growth inhibition, active compounds read high
Procedure, shortened: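 Vehicle-treated cultures served as the reference for growth inhibition of compound-exposed yeast bearing a DNA repair mutation.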

[2] = NCI Yeast Anticancer Drug Screen. Data for the wt1 strain (AID 149);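 note: 0% = growth of vehicle-treated wt1 cultures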; settings: S. cerevisiae wt1 strain (SPY 50644) growth inhibition, active compounds read high
Procedure, shortened: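 Compounds are added to wt1 yeast cultures. Growth is then measured. Inhibition is expressed relative to vehicle-treated controls.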

[3] = NCI Yeast Anticancer Drug Screen. Data for the rad50EPP+ strain (AID 151);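 note: 0% = growth of vehicle-treated control cultures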; settings: S. cerevisiae rad50 mutant strain, active compounds read high
Procedure, shortened: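 In this screen, rad50EPP+ yeast were exposed to compounds. Growth inhibition was scored against vehicle-treated controls.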

[4] = NCI Yeast Anticancer Drug Screen. Data for the mgt1 strain (AID 153); settings: S. cerevisiae mgt1 mutant growth inhibition, active compounds read high
Procedure, shortened: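 mgt1 strain exposed; growth vs vehicle control recorded as inhibition.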

[5] = NCI Yeast Anticancer Drug Screen. Data for the rad50 strain (AID 155);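 note: 0% = growth of vehicle-only cultures of the same strain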; settings: S. cerevisiae rad50 strain growth inhibition, active compounds read high
Procedure, shortened: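 Inhibition values express reduced yeast growth in compound-treated cultures relative to vehicle-treated controls.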

[6] = NCI Yeast Anticancer Drug Screen. Data for the mec2-1 strain (AID 157); settings: S. cerevisiae mec2-1 strain, active compounds read high
Procedure, shortened: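 Vehicle-treated cultures served as reference for growth inhibition of compound-exposed mec2-1 yeast.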

[7] = NCI Yeast Anticancer Drug Screen. Data for the rad14 strain (AID 159);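 note: 0% = growth of vehicle-treated control cultures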; settings: S. cerevisiae rad14 strain growth inhibition, active compounds read high
Procedure, shortened: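 A mutant yeast strain defective in DNA damage repair is treated with compound; inhibition of its growth is scored against untreated, vehicle-exposed cultures.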

[8] = NCI Yeast Anticancer Drug Screen. Data for the sgs1 mgt1 strain (AID 161);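 note: 0% = growth of cultures given vehicle only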; settings: S. cerevisiae sgs1 mgt1 strain, active compounds read high
Procedure, shortened: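 Test agents were incubated with a DNA-repair-mutant yeast strain. Growth was then read and compared against vehicle-treated controls.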

[9] = NCI Yeast Anticancer Drug Screen. Data for the CLN2oe strain (AID 163);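 note: 0% = growth of vehicle-only control cultures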; settings: S. cerevisiae CLN2oe strain, active compounds read high
Procedure, shortened: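 Inhibition relative to vehicle-treated yeast is reported. Cells: strain with genetic alteration in cell-cycle control, grown with compound.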

[10] = NCI Yeast Anticancer Drug Screen. Data for the cln2 rad14 strain (AID 165);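 note: 0% = growth equal to vehicle treated cultures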; settings: S. cerevisiae cln2 rad14 strain, active compounds read high
Procedure, shortened: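 Each compound was tested on cln2 rad14 yeast. Inhibition of growth was calculated against vehicle-exposed controls.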

[11] = NCI Yeast Anticancer Drug Screen. Data for the bub3 strain (AID 167); settings: S. cerevisiae bub3 mutant strain, active compounds read high
Procedure, shortened: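 Steps: expose the mutant yeast strain to compound; grow alongside vehicle-treated cultures; measure growth; express inhibition against the vehicle cultures.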

[12] = NCI Yeast Anticancer Drug Screen. Data for the wt2 strain (AID 169);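 note: 0% = growth of vehicle-treated yeast cultures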; settings: S. cerevisiae wt2 strain growth inhibition, active compounds read high
Procedure, shortened: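 Inhibition of yeast growth was determined after compound treatment, normalised to controls receiving only vehicle.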

[13] = NCI Yeast Anticancer Drug Screen. Data for the mlh1 strain (AID 171);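 note: 0% = growth of vehicle-treated control cultures of the same strain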; settings: S. cerevisiae mlh1 strain growth inhibition, active compounds read high
Procedure, shortened: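 Vehicle-normalised growth inhibition of a repair- or checkpoint-altered yeast strain following compound treatment.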

[14] = NCI Yeast Anticancer Drug Screen. Data for the sgs1 strain (AID 173);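 note: 0% = growth of vehicle-only control cultures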; settings: S. cerevisiae sgs1 mutant, active compounds read high
Procedure, shortened: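 Screen format: yeast with repair or checkpoint alterations, compound exposure, growth read relative to vehicle.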

[15] = NCI Yeast Anticancer Drug Screen. Data for the mlh1 rad18 strain (AID 175); settings: S. cerevisiae mlh1 rad18 strain growth inhibition, active compounds read high
Procedure, shortened: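 Vehicle-treated cultures served as the reference for growth inhibition in a yeast strain carrying DNA damage repair alterations exposed to each compound.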

[16] = NCI Yeast Anticancer Drug Screen. Data for the rad18 strain (AID 177); settings: S. cerevisiae rad18 mutant growth inhibition, active compounds read high
Procedure, shortened: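 Test articles were incubated with altered yeast defective in DNA damage repair. Results are given as inhibition of growth versus vehicle.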

[17] = at 5.0 µM (retest, dose inferred, filed as 0.5)
[18] = at 50.0 µM (retest, dose inferred, filed as 5.0)

Measured: growth inhibition

CCCCCCCCNCCCCCCCC
inactive: [1]; at 1.2 µM 4% | [1]; at 3.7 µM 18% | [2]; at 1.2 µM 0% | [2]; at 3.7 µM 2% | [2]; at 11.0 µM 29% | [3]; at 1.2 µM 1% | [3]; at 3.7 µM -1% | [3]; at 11.0 µM 24% | [4]; at 1.2 µM 12% | [4]; at 3.7 µM 29% | [5]; at 1.2 µM 6% | [5]; at 3.7 µM 3% | [5]; [17] 67% | [6]; at 1.2 µM 2% | [6]; at 3.7 µM 13% | [6]; [17] 9% | [7]; at 1.2 µM 50% | [9]; at 1.2 µM 13% | [9]; at 3.7 µM 21% | [9]; at 11.0 µM 60% | [10]; [17] 65% | [11]; at 1.2 µM 33% | [11]; at 3.7 µM 49% | [12]; at 1.2 µM 0% | [12]; at 3.7 µM 17% | [13]; at 1.2 µM 6% | [13]; at 3.7 µM 20% | [14]; at 1.2 µM 11% | [14]; at 3.7 µM 30% | [16]; at 1.2 µM 14% | [16]; at 3.7 µM 38%
active: [1]; at 11.0 µM 76% | [1]; at 33.0 µM 99% | [1]; at 100.0 µM 99% | [2]; at 33.0 µM 96% | [2]; at 100.0 µM 99% | [3]; at 33.0 µM 92% | [3]; at 100.0 µM 99% | [4]; at 11.0 µM 97% | [4]; at 33.0 µM 100% | [4]; at 100.0 µM 100% | [5]; at 11.0 µM 96% | [5]; at 33.0 µM 98% | [5]; [18] 99% | [5]; at 50.0 µM 99.5% | [5]; at 100.0 µM 98% | [6]; at 11.0 µM 77% | [6]; at 33.0 µM 98% | [6]; [18] 100% | [6]; at 50.0 µM 99.7% | [6]; at 100.0 µM 98% | [7]; at 3.7 µM 82% | [7]; at 11.0 µM 97% | [7]; at 33.0 µM 98% | [7]; at 100.0 µM 98% | [8]; [17] 82% | [8]; [18] 100% | [8]; at 50.0 µM 99.5% | [9]; at 33.0 µM 97% | [9]; at 100.0 µM 97% | [10]; [18] 100% | [10]; at 50.0 µM 99.1% | [11]; [17] 74% | [11]; at 11.0 µM 95% | [11]; at 33.0 µM 98% | [11]; [18] 99% | [11]; at 50.0 µM 99.5% | [11]; at 100.0 µM 99% | [12]; at 11.0 µM 76% | [12]; at 33.0 µM 99% | [12]; at 100.0 µM 99% | [13]; at 11.0 µM 96% | [13]; at 33.0 µM 99% | [13]; at 100.0 µM 100% | [14]; at 11.0 µM 94% | [14]; at 33.0 µM 97% | [14]; at 100.0 µM 97% | [15]; [17] 80% | [15]; [18] 99% | [15]; at 50.0 µM 99.3% | [16]; at 11.0 µM 91% | [16]; at 33.0 µM 99% | [16]; at 100.0 µM 95%

Cc1cc(C)c2[s+]snc2c1
active: [3]; at 100.0 µM 80% | [8]; at 50.0 µM 79% | [15]; at 50.0 µM 76%
inactive: [1]; at 1.2 µM 12% | [1]; at 3.7 µM 7% | [1]; at 11.0 µM 16% | [1]; at 33.0 µM 29% | [1]; at 100.0 µM 54% | [2]; at 1.2 µM -36% | [2]; at 3.7 µM 1% | [2]; at 11.0 µM 1% | [2]; at 33.0 µM 9% | [2]; at 100.0 µM 26% | [3]; at 1.2 µM 1% | [3]; at 3.7 µM 5% | [3]; at 11.0 µM 5% | [3]; at 33.0 µM 20% | [4]; at 1.2 µM 1% | [4]; at 3.7 µM 3% | [4]; at 11.0 µM 6% | [4]; at 33.0 µM 12% | [4]; at 100.0 µM 23% | [5]; at 1.2 µM 0% | [5]; at 3.7 µM 1% | [5]; [17] -5% | [5]; at 11.0 µM 3% | [5]; at 33.0 µM 9% | [5]; [18] 23% | [5]; at 50.0 µM 50.5% | [5]; at 100.0 µM 20% | [6]; at 1.2 µM -3% | [6]; at 3.7 µM -5% | [6]; [17] -6% | [6]; at 11.0 µM -3% | [6]; at 33.0 µM 10% | [6]; [18] 68% | [6]; at 50.0 µM 50.2% | [6]; at 100.0 µM 29% | [7]; at 1.2 µM 2% | [7]; at 3.7 µM 4% | [7]; at 11.0 µM 5% | [7]; at 33.0 µM 9% | [7]; at 100.0 µM 21% | [8]; [17] -1% | [8]; [18] 31% | [9]; at 1.2 µM -7% | [9]; at 3.7 µM -7% | [9]; at 11.0 µM -4% | [9]; at 33.0 µM -1% | [9]; at 100.0 µM 17% | [10]; [17] -19% | [10]; [18] 19% | [10]; at 50.0 µM 33.1% | [11]; at 1.2 µM -4% | [11]; at 3.7 µM -4% | [11]; [17] -5% | [11]; at 11.0 µM -5% | [11]; at 33.0 µM 1% | [11]; [18] 61% | [11]; at 50.0 µM 52% | [11]; at 100.0 µM 30% | [12]; at 1.2 µM -2% | [12]; at 3.7 µM 1% | [12]; at 11.0 µM 3% | [12]; at 33.0 µM 7% | [12]; at 100.0 µM 30% | [13]; at 1.2 µM 1% | [13]; at 3.7 µM 1% | [13]; at 11.0 µM 0% | [13]; at 33.0 µM 4% | [13]; at 100.0 µM 19% | [14]; at 1.2 µM 4% | [14]; at 3.7 µM 7% | [14]; at 11.0 µM 8% | [14]; at 33.0 µM 17% | [14]; at 100.0 µM 36% | [15]; [17] 2% | [15]; [18] 34% | [16]; at 1.2 µM 7% | [16]; at 3.7 µM 9% | [16]; at 11.0 µM 6% | [16]; at 33.0 µM 27% | [16]; at 100.0 µM 49%
